# Screening results as filed in PubChem.
# Sampled rows, rich in hits. Any-hit rate of the full collection: about 7.7%.
# Giardia FBPA inh: qHTS Assay for Inhibitors of Fructose-1,6-bisphosphate Aldolase from Giardia Lamblia. hit rate 0.71% among 290,000. A8B2U2. Potency, µM (highest dose often 59.6 µM), for inactives: top-dose activity, negative = inhibition, hits mostly inhibitors. purified Giardia FBPA; also: potency is read from the fitted curve at half-maximal effect; nearly all actives have a fitted effect of over 55% in size
# Target sequence (A8B2U2 whole entry, looked up): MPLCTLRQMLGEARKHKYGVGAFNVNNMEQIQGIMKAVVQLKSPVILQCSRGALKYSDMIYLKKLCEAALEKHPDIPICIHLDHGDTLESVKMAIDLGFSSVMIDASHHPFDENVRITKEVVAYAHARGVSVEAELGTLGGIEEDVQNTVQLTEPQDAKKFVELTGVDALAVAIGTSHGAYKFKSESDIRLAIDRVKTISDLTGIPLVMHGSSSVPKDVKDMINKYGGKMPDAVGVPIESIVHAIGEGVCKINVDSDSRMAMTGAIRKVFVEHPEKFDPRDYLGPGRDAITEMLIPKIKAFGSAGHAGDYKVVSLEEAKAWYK
#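 40 nM FBPA preincubated 10 min at RT with compound (up to 57.5 uM final), then substrate plus GAPDH/TPI/NAD/arsenate coupling and diaphorase/resazurin added. Fluorescence read after 20 min at RT, 525/598 nm.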
# FMDV antiviral: High Throughput Screening for Foot and Mouth Disease Virus Antivirals; Potency, µM (titrated, usually from 57.9 µM), without a hit: at the top dose activity change, negative = inhibition, usual class: inhibitors; AID 1159524, 2015; FMDV antiviral cell-based qHTS; hit rate 1.2% among 410,000; calls by dose curve; tested in HEK293T cells; also: read-out not given here; potency is read from the fitted curve at half-maximal effect; nearly all actives have a fitted effect of over 45% in size
# HCMV inh: qHTS Assay for inhibitors of the human cytomegalovirus (HCMV); HFF cells, HCMV-luciferase reporter, 72 h; hits give low values; activity change, negative = inhibition, % at 57.5 µM; hit rate 4.5% among 410,000; in the data active = activity change below about -60%; inconclusive = no clear call, values can overlap the other calls; inactive = above about -39%
#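 Screen run at 2 compound doses on HFFs infected with reporter HCMV, MOI 1 PFU/cell. Luciferase activity from cell lysates at 72 h post infection gave inhibition relative to buffer-only and Salinomycin wells.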
# Tb PYK inh: qHTS of Trypanosoma Brucei Inhibitors. Potency, µM (top dose mostly 76.8 µM), for inactives: at the highest dose activity, negative = inhibition, hits mostly inhibitors. TbPYK enzyme, Kinase-Glo Plus ATP luminescence, 45 min. pyruvate kinase (Trypanosoma brucei), Q57TT1. hit rate 0.12% among 410,000. AID 624173, 2012; also: potency is read from the fitted curve at half-maximal effect; nearly all actives have a fitted effect of over 50% in size
#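 ADP (130 uM final) triggers the TbPYK reaction after compound addition; incubation is 45 min at room temperature. Kinase-Glo Plus is then added and luminescence imaged. Normalized data are fitted to concentration-effect curves.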
# RE007 growth inh: qHTS Assay for Inhibitors of the HIV-1 protein Vpr; hit rate 0.21% among 360,000; AID 651644, 2012; S. pombe RE007 Vpr strain, BacTiter-Glo ATP luminescence, 24 h; Potency, µM (titrated, usually from 92.2 µM), for inactives: at the top dose activity change, negative = less growth, hits mostly inhibitors; active = well fitted falling curve with a large enough effect; inconclusive = small, poorly fitted or top-dose-only effect; inactive = no such curve, though single readings can be large or run the other way; also: potency is read from the fitted curve at half-maximal effect; nearly all actives have a fitted effect of over 50% in size
#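 Fission yeast strain RE007, carrying one chromosomally integrated HIV-1 vpr copy, was seeded at OD 0.01 in PMG+AL medium with 23 nL pinned compound. After 24 h at 30 °C and 99% humidity, viability was read by BacTiter-Glo luminescence.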
# Sm TGR block: qHTS Assay for the Inhibitors of Schistosoma Mansoni Peroxiredoxins; Schistosoma mansoni thioredoxin glutathione reductase (TGR), Q962Y6; purified TGR, DTNB reduction, TNB absorbance 405 nm; Potency, µM (titrated, usually from 114 µM), for the others: top-dose activity change, negative = inhibition, most hits filed as inhibitors; hit rate 3% among 360,000; also: potency is read from the fitted curve at half-maximal effect; nearly all actives have a fitted effect of over 60% in size
#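 Kinetic colorimetric format: TGR-catalysed, NADPH-driven DTNB reduction monitored via TNB absorbance. Enzyme dispensed at 20 nM; compound exposure 15 min at room temperature before reaction start.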
# * hit, by the source's call; ? = inconclusive; · = no result given; ! = a repeat was not active; [ ] = remark or other dose. Unless noted, calls follow the shape of the dose curve; as a rule, active = well fitted curve in the direction sought with a large enough effect; inconclusive = small, poorly fitted or top-dose-only effect, or another doubt; inactive = no such curve, though single readings can be large; an effect the other way counts as inactive or inconclusive. % is scaled to controls: 0 for no effect and ±100 for the full control effect.
SMILES,Giardia FBPA inh,FMDV antiviral,HCMV inh,Tb PYK inh,RE007 growth inh,Sm TGR block
COC(=O)c1cccc(NC(=S)Nc2ccc(Cl)c(Cl)c2)c1,-18%,?,-25,1%,-16%,22µM*
CCOc1ccc(CCn2c3c(c(=O)[nH]c2=O)C(NC(=O)c2ccccc2)(C(F)(F)F)C(=O)N3)cc1OCC (stereo not given),·,0%,-9,1%,·,13%
CCc1ccc(CCC(=O)Nc2sc3c(c2C#N)CCCC3)o1,-6%,-7%,-75*,-24%,9%,-27%
O=C1CC(c2ccccc2)=Nc2ccccc2N1,2%,·,-11,-3%,1%,-8%
O=C(c1ccc2c(=O)n(CCc3ccccc3)c(=O)[nH]c2c1)N1CCN(c2ccccc2)CC1,-3%,-26%,·,6%,12%,6%
CCOc1cc(/C=N/NC(=O)c2ccccn2)ccc1OC(=O)c1ccc(F)cc1,·,-3%,16,2%,-6%,50µM*
CCc1ccc(C(=O)NC(=S)Nc2ccc(N3CCOCC3)cc2)cc1,-1%,0%,-89*,1%,-2%,?
CCC1(C2CCN(Cc3ccc(C)s3)CC2)NC(=O)N(CC2COc3ccccc3O2)C1=O (stereo not given),·,-20%,·,·,·,·
CC1=C(C(=O)Nc2cccc(C)c2C)C2(CCCCC2)OC1=O,·,-20%,26,-1%,·,1%
COc1ccccc1OCC(=O)Nc1nc2c(s1)CCCC2,·,20%,-67*,7%,?,-7%
COc1cccc(NC(=S)N2CCN(S(=O)(=O)c3ccc(F)cc3)CC2)c1,·,14%,-63*,-3%,6%,-2%
CCN(CC)S(=O)(=O)c1ccc(C(=O)Nc2nnc(-c3ccco3)o2)cc1,?,2%,-22,4%,7%,4%
O=C(CCNS(=O)(=O)c1ccc(Br)cc1)N1CCCCCCC1,·,-21%,-16,-4%,7%,-2%
COC(=O)c1ccccc1NC(=O)CSc1nc(-c2ccccc2)cc(C(F)(F)F)n1,·,-2%,-26,-5%,·,0%
COc1cc(OC)cc(C(=O)NCC(=O)OCC(=O)N2c3ccccc3NC(=O)C2(C)C)c1,5%,1%,-98*,5%,-4%,-2%
Cc1ccc(C)c(N2CCN(C(=O)c3ccc(CSc4nc5ccncc5[nH]4)cc3)CC2)c1,-14%,18µM*,?,-11%,-3%,-9%
CCOc1cc(C2C3=C(CCCC3=O)N(C)C3=C2C(=O)CCC3)cc(Cl)c1O,-25%,19%,-11,-6%,16%,35µM*
COc1ccccc1NC(=O)CN1CCC(n2nnc3cc(F)ccc32)CC1,0%,?,-10,3%,0%,-3%
Cc1ccc(CN(C)C(=O)c2cc(COc3ccc(F)cc3Cl)on2)o1,-8%,38%,-7,?,-22%,25µM*
COc1ccc(/C=N/Nc2nncc3ccccc23)cc1,-1%,3.5µM*,98,?,-18%,0%
COc1cc2c(cc1OC)C(c1ccc(Cl)cc1)N(c1ccc(C)c(F)c1)C(=O)C2 (stereo not given),·,?,-13,2%,·,14%
CCn1c(-c2ccccc2F)nc2cc(C(=O)NC(c3ccccn3)C(F)(F)F)cc(NC(C)=O)c21 (stereo not given),·,11%,·,·,·,·
Cc1cc(=O)c(C(=O)NCCc2ccccn2)c2n1-c1ccccc1SC(c1cccs1)C2 (stereo not given),·,0%,·,·,·,·
Cc1ccc(CNC(=O)Cc2c(C)c3cc4c(C)coc4cc3oc2=O)cc1,·,-6%,-23,-3%,·,5%
CCC1CCCCN1CCCNC(=O)c1cn(CC)c2ccc(S(=O)(=O)N(C)C3CCCCC3)cc2c1=O (stereo not given),·,9%,-69*!,8%,-3%,6%
SMILES,Giardia FBPA inh,FMDV antiviral,HCMV inh,Tb PYK inh,RE007 growth inh,Sm TGR block
Cc1ccc(C(=O)c2coc3c2C(=O)C(=O)c2ccccc2-3)cc1,2.8µM*,·,-23,-19%,?,?
O=C(Nc1ccccc1[N+](=O)[O-])c1csnn1,·,34%,13,-10%,·,-9%
O=C1CCCc2cc(S(=O)(=O)NCC3CCC(C(=O)Nc4ccc(Cl)cc4)CC3)ccc2N1 (stereo not given),·,-17%,-29,1%,·,8%
CCc1nc(C)ccc1OCC(=O)N1CCc2c([nH]c3ccccc23)C1c1ccccn1 (stereo not given),-22%,12%,-24,-16%,-15%,2%
Cc1nc2c(nc1C)C(=O)c1ccccc1C2=O,·,?,?,-4%,?,·
COc1ccc(NS(=O)(=O)c2ccc(C)c(NC(=O)CN3C(=O)NC4(CCCC4)C3=O)c2)cc1,·,36%,-66*,4%,-9%,-16%
CC(C)(C)NC(=O)c1oc2ccccc2c1NC(=O)c1ccc(F)cc1,·,-23%,-30,-2%,·,6%
Cc1cccc(C(=O)NCc2nc(-c3cccc(NC(=O)C4CCCN(C)C4)c3)oc2C)n1 (stereo not given),·,-6%,·,·,·,·
COc1ccc2ncc(S(=O)(=O)c3ccccc3)c(N3CCN(c4ccccc4)CC3)c2c1,1%,?,-68*,-7%,15%,-4%
O=C(COc1ccccc1)NCC(c1ccc(Cl)cc1)N1CCCCC1 (stereo not given),·,-8%,-2,0%,·,5%
COc1ccc(CNC(=O)O[C@H]2CC[C@@]34CCCN3C(=O)CCC[C@H]4[C@H]2Cc2ccccc2)cc1,·,·,7,·,·,·
CN(C)Cc1c(C(C)(C)O)[nH]c2ccc(C(F)(F)F)cc12,·,-14%,-10,0%,7%,·
O=C(CSC1=NCCS1)Nc1nc2ccccc2s1,0%,1%,-68*,-1%,-27%,-21%
CN(C)CCNC(=O)COc1ccc(C23CC4CC(CC(C4)C2)C3)cc1,0%,-28%,-68*,-19%,12%,16%
CN(C)CCCN(C(=O)CCc1ccccc1)c1nc2ccc(Br)cc2s1,-5%,25µM*,0,-2%,8%,11%
CN(C)CCN(Cc1ccccc1)S(=O)(=O)c1ccc2[nH]c(=O)ccc2c1,·,?,11,-4%,·,1%
CCCCN1CC(COCc2ccccc2)Oc2cccc(Oc3ccc(F)cc3OC)c2S1(=O)=O (stereo not given),·,·,-10,·,·,·
COc1ccc(CCN2CNc3c(c(=O)n(C)c(=O)n3C)C2)cc1,-1%,7%,-15,-3%,8%,89µM*
CC(C)COc1ccc(CNC(=S)NCc2ccccc2)cc1,-1%,·,-82*,-4%,-18%,5%
